Assay [1] can be described thus: qHTS assay to identify small molecule agonists of the RXR signaling pathway - cell viability counter screen (AID 1159529). Further: nearly all actives have a fitted effect of over 50% in size. Further: potency means the concentration at half of the fitted maximal effect.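 On activity change, negative = cytotoxicity: HEK 293T cells carrying an RXR-alpha UAS beta-lactamase reporter; series mostly up to about 77 µM.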 The essentials:
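Viability read-out for the RXR-alpha agonist qHTS: luminescent CellTiter-Glo signal after 30 min at RT. HEK 293T bla reporter cells, 2% charcoal-stripped FBS, 16 hr compound incubation; tetraoctyl ammonium bromide as cytotoxic control.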

Assay [2] can be described thus: qHTS assay to identify small molecule antagonists of the retinoid acid receptor (RAR) signaling pathway - cell viability counter screen (AID 1159551). Further: nearly all actives have a fitted effect of over 35% in size. An outline of the steps:
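Luminescent ATP quantitation (CellTiter-Glo) gave cell viability in C3RL4 cells exposed to test chemicals for 6 h at 37 C alongside 1 uM final retinol.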

Assay [3] in a line: qHTS assay to identify small molecule antagonists of the retinoic acid receptor (RAR) signaling pathway (AID 1159552; further: nearly all actives have a fitted effect of over 50% in size). An outline of the steps:
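Using a RARE-driven luciferase construct in C3RL4 cells, retinol at 1 uM final provided the agonist stimulus while compounds were co-applied. After 6 hours at 37 C, luminescence was recorded to flag inhibitors of retinol signaling.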
Background: In qHTS, concentration-response curves come from the screen itself.

Assay [4] can be described thus: qHTS assay to identify small molecule agonists of the retinoic acid receptor (RAR) signaling pathway (AID 1159553). An outline of the steps:
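Luminescence from a RARE-driven luciferase reporter in C3RL4 cells served as the read-out, measured after 30 min with detection reagent at room temperature. Compounds in DMSO were applied for 6 hr at 37 C following overnight seeding.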

Assay [5] can be described thus: qHTS assay to identify small molecule antagonists of the estrogen related receptor (ERR) signaling pathway from Tox21 library - cell viability counter screen (AID 1224834). Further: nearly all actives have a fitted effect of over 30% in size. Further: potency means the concentration at half of the fitted maximal effect. The essentials:
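Fluorescence from CellTiter-Fluor gives the viability read-out, taken 30 min after reagent addition. Before that, ERR cells seeded 6 h earlier were incubated with compounds for 17.5 h at 37 C.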

The target of assay [6] is Luciferin 4-monooxygenase (Photinus pyralis) (UniProt P08659). Nature of the assay: qHTS assay to identify small molecule inhibitors of firefly luciferase (AID 1224835). Further: nearly all actives have a fitted effect of over 25% in size. Further: potency means the concentration at half of the fitted maximal effect. On activity change, negative = inhibition: series mostly up to about 120 µM. An outline of the steps:
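Inhibition of purified Photinus luciferase is measured by luminescence. Substrate levels (D-luciferin, ATP) sit at their KM values. Each compound is tested in a concentration series.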

Assay [7] is described as follows: qHTS assay to identify small molecule agonists of the constitutive androstane receptor (CAR) signaling pathway - cell viability counter screen (AID 1224836). Further: series mostly up to about 92 µM; nearly all actives have a fitted effect of over 45% in size. An outline of the steps:
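Multiplexed viability check: HepG2-CYP2B6-hCAR cells, 15-point compound dosing, 0.75 uM PK11195 final, 23 h at 37 C, CellTiter-Fluor fluorescence.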

Assay [8] in a line: qHTS assay to identify small molecule antagonists of the constitutive androstane receptor (CAR) signaling pathway - cell viability counter screen (AID 1224837). Further: series mostly up to about 92 µM; nearly all actives have a fitted effect of over 45% in size. The essentials:
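HepG2-CYP2B6-hCAR cells, 2500/well, 4 hr pre-incubation; compound titration, 15 conc.; CITCO 50 nM final; 23 hr, 37 C/5% CO2; CellTiter-Fluor, fluorescence intensity.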

The target of assay [9] is Nuclear receptor subfamily 1 group I member 3 (Homo sapiens) (UniProt Q14994). Nature of the assay: qHTS assay to identify small molecule antagonists of the constitutive androstane receptor (CAR) signaling pathway (AID 1224838).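 Further: HepG2 cells stably expressing hCAR with CYP2B6 luciferase reporter stimulated by CITCO; nearly all actives have a fitted effect of over 40% in size.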 The essentials: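 HepG2-CYP2B6-hCAR cells; 4 h pre-incubation; cpd (15 conc) + CITCO 50 nM final; 24 h, 37 C/5% CO2; ONE-Glo, luminescence.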
The target is the same in assay [10]. Put plainly: qHTS assay to identify small molecule agonists of the constitutive androstane receptor (CAR) signaling pathway (AID 1224839).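 Further: HepG2 cells stably carrying human CAR and a CYP2B6 luciferase reporter; series mostly up to about 92 µM; nearly all actives have a fitted effect of over 15% in size.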 An outline of the steps:
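Using human hepatoma HepG2 cells engineered with hCAR and a CYP2B6-2.2kb reporter, 15-concentration compound series were incubated 24 h alongside PK11195 at 0.75 uM final, with luminescence quantified afterwards.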

Assay [11] is described as follows: qHTS assay to identify small molecule antagonists of the estrogen related receptor signaling pathway with the pleiotropic PPARgamma coactivator (PGC) from Tox21 10K library - cell viability counter screen (AID 1224840; active means well fitted cell-killing curve with a large enough effect in the repeat runs, not every such curve was filed as active; further: nearly all actives have a fitted effect of over 40% in size). The essentials: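 PGC/ERR cells, 2,000/well; 6 h pre-incubation 37 C/5% CO2; cpd in DMSO via pin tool; 17.5 h 37 C; CellTiter-Fluor, 30 min; fluorescence.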

A short description of assay [12]: qHTS assay to identify small molecule agonists of the estrogen related receptor signaling pathway with the pleiotropic PPARgamma coactivator (PGC) from Tox21 10K library (AID 1224842). Further: nearly all actives have a fitted effect of over 15% in size. An outline of the steps:
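Luminescence from One-Glo (30 min, room temperature) measured after PGC/ERR cells had 18 h at 37 C with pinned compound (23 nL in DMSO). Cells had been seeded at 2,000 per well and pre-incubated 6 h.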

Assay [13] concerns the target Thyrotropin receptor (Homo sapiens) (UniProt P16473). Nature of the assay: qHTS assay to identify small molecule agonists of the thyroid stimulating hormone receptor (TSHR) signaling pathway (AID 1224843; calls by dose curve; further: nearly all actives have a fitted effect of over 45% in size). An outline of the steps:
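Screening of the Tox21 10K collection used HEK293 cells engineered with TSHR at 800 cells per well. After a 30-min room-temperature compound exposure, HTRF cAMP reagents were added and fluorescence recorded 1 h later.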

A short description of assay [14]: qHTS assay to identify small molecule antagonists of the estrogen related receptor (ERR) signaling pathway - cell viability counter screen (AID 1224818).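 Further: series mostly up to about 46 µM; viability measured after 17.5 h of compound exposure.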 The essentials: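 Multiplexed counter screen to separate cytotoxic compounds from true ERR modulators. ERR cells received DMSO-dissolved compounds after a 6 h pre-incubation, were exposed 17.5 h at 37 C, then assayed with CellTiter-Fluor fluorescence.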

Assay [15] is described as follows: qHTS assay to identify small molecule antagonists of the estrogen related receptor signaling pathway with the pleiotropic PPARgamma coactivator (PGC) from Tox21 10K library (AID 1224841; call rule not given here; further: series mostly up to about 92 µM; actives are mostly falling curves and most rising ones were filed inactive; nearly all actives have a fitted effect of over 50% in size). An outline of the steps: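 PGC/ERR cell line, 2,000 cells/well; 6 h pre-incubation 37 C/5% CO2; compounds (DMSO) pinned in; 18 h, 37 C; One-Glo, 30 min RT; luminescence.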

Records with an inconclusive call do not appear. Values without a mark were called inactive. Active and inactive are the calls of the source. Unless noted, the call rests on the fitted dose curve; in most records, active means well fitted curve in the direction sought with a large enough effect in the repeat runs; inconclusive means weak or mixed curves; inactive means no such curve, though single readings can be large; an effect the other way counts as inactive or inconclusive.
On the % scale 0 is the no-effect control and ±100 the full control effect.

Sequence of Thyrotropin receptor (Homo sapiens) (P16473 whole entry, looked up): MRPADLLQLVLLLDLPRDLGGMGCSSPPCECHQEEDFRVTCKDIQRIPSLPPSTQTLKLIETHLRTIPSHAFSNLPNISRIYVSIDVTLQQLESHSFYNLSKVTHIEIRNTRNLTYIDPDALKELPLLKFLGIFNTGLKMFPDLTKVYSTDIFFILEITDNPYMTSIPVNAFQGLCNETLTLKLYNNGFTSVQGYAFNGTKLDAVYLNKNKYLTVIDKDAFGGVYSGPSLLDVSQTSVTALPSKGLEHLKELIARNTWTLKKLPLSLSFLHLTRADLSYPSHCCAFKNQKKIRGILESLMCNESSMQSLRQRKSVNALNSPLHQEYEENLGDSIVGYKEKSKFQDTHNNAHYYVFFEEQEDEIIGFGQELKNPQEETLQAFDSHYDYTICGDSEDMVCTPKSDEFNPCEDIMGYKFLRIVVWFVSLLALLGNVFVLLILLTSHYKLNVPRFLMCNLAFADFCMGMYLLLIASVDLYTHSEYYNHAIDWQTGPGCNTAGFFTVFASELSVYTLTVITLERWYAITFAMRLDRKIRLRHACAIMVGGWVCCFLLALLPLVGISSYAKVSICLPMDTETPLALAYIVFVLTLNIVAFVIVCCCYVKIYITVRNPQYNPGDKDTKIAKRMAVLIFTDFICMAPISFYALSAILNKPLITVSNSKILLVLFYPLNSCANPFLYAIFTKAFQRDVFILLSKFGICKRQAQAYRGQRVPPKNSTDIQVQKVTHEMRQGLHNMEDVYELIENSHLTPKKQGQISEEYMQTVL
Sequence of Luciferin 4-monooxygenase (Photinus pyralis) (P08659 whole entry, looked up): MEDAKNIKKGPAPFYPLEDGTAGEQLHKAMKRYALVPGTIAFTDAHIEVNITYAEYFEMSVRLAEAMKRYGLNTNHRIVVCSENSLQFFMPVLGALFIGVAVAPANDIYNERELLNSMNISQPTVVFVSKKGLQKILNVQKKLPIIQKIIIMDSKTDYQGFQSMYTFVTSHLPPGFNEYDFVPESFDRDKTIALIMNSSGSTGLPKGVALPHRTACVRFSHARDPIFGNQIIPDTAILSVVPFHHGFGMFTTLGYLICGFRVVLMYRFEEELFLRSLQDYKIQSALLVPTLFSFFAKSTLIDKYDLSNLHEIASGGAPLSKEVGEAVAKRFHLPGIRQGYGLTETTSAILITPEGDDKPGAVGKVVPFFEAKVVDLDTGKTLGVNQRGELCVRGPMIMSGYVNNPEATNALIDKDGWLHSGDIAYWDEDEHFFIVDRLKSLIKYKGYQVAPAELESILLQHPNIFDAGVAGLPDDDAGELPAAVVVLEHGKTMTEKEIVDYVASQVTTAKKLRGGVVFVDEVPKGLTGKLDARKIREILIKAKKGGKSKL
Sequence of Nuclear receptor subfamily 1 group I member 3 (Homo sapiens) (Q14994 whole entry, looked up): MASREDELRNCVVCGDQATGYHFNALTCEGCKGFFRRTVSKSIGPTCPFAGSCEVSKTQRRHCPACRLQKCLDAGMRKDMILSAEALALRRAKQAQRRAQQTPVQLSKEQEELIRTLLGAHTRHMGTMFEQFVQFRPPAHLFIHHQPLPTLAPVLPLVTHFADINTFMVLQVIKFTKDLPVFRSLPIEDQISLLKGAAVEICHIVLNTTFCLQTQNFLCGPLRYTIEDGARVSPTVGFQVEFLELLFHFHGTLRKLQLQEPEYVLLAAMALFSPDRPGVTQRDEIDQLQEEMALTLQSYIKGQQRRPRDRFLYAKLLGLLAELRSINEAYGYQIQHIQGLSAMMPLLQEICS

As to `O=C(C(=O)c1ccc(Br)cc1)c1ccc(Br)cc1`, the activity change, negative = cytotoxicity is 5.23% [at 15.8 µM] in assay [1], 1.34% [at 19 µM] in [2] and -2.27% [at 19 µM] in assay [8]. For the same molecule, the results for the activity, negative = inhibition in assay [3] and in assay [9] were 45.5% [at 19 µM] and 0.195% [at 19 µM], respectively. The Potency entry in assay [4] was “inactive”. The viability change, negative = cytotoxic was -1.64% [at 19 µM] in [5], 3.05% [at 19 µM] in assay [7] and 3.02% [at 19 µM] in assay [11]. The activity change, negative = inhibition in assay [6] is 1.95% [at 23.6 µM]. The results for the activation in assay [10], in assay [12] and in assay [13] were 2.8% [at 19 µM], 2.38% [at 19 µM] and 3.26% [at 19 µM], respectively.
For the molecule `CCCCOc1cc(C(=O)OCCN(CC)CC)ccc1N`, the Potency entry in assay [1], in assay [2], in assay [3], in assay [4], in assay [5] and in [6] was “inactive” each time. Further, the Potency entry in assay [7], in assay [8], in [9] and in [11] was “inactive” in each case.
For the molecule `O=C1Nc2cc(Cl)ccc2Oc2ccccc21`, the Potency result in assay [1], in assay [2], in assay [3], in assay [4], in assay [5] and in [6] was “inactive” in each case. Also, the Potency result in assay [7], in assay [8], in assay [9], in assay [11] and in assay [13] was “inactive” in each case.
With `CC1CCc2cc(F)cc3c(=O)c(C(=O)O)cn1c23` (stereo not drawn), the Potency result in [1], in assay [2], in assay [3], in assay [4], in assay [5] and in assay [6] was “inactive” throughout. The Potency result in assay [7], in assay [8], in assay [9], in [11] and in assay [13] was “inactive” throughout.
In the case of `CN1CCN(C2=Nc3cc(Cl)ccc3Nc3ccccc32)CC1`, the Potency entry in [1], in assay [2], in [3], in assay [4], in [6] and in assay [9] was “inactive” in each case. Also, the Potency result in assay [13] was “inactive”. For the same molecule, the molecule was classed as inactive in assay [14]. Also, the Potency in assay [5] is 26.6 µM (active).
For the molecule `CCN(CC)C(C)=O`, the Potency result in assay [1], in [2], in assay [3], in assay [4], in assay [5] and in assay [6] was “inactive” in each case. For the same molecule, the Potency entry in assay [7], in assay [8], in assay [9], in assay [10], in assay [11] and in assay [15] was “inactive” each time. For the same molecule, the Potency result in assay [12] and in [13] was “inactive” in each case.
Consider `C=CC(C)(CCC=C(C)C)OC(=O)c1ccccc1` (stereo not drawn), for which the Potency entry in [1], in assay [2], in assay [3], in [4], in assay [5] and in [6] was “inactive” each time. The Potency entry in assay [7], in [11] and in assay [13] was “inactive” in each case.
On to `O=C(CCN1CCN2CCCC2C1)N1c2ccccc2Sc2ccc(Cl)cc21` (stereo not drawn), for which the results for the activity change, negative = cytotoxicity in assay [1], in [2] and in assay [8] were -22.2% [at 15.8 µM], -0.0558% [at 19 µM] and -18.2% [at 19 µM], respectively. In addition, the activity, negative = inhibition was -11.3% [at 19 µM] in assay [3] and -25.1% [at 19 µM] in assay [15]. Further, the Potency result in [4] was “inactive”. The results for the viability change, negative = cytotoxic in [5] and in assay [7] were -8.93% [at 19 µM] and -17% [at 19 µM], respectively. The activity change, negative = inhibition in assay [6] was -1.42% [at 23.6 µM]. Also, the activation is -6.92% [at 19 µM] in assay [12] and -2.43% [at 19 µM] in assay [13].
For `CCCCCOC(=O)COc1cc(N2C(=O)C3=C(CCCC3)C2=O)c(F)cc1Cl`, the Potency result in assay [1], in assay [2], in assay [3], in [4], in assay [5] and in assay [6] was “inactive” each time. Also, the Potency entry in [7], in assay [8] and in [11] was “inactive” in each case.
Consider `CCCCCCCCCCCCC(=O)O`, for which the Potency in [1] was 24.6 µM (active); in assay [6], 63.5 µM (active). Further, the Potency entry in assay [2], in [3], in [4], in assay [5], in assay [7] and in assay [8] was “inactive” each time. The Potency result in [9], in assay [10] and in assay [11] was “inactive” in each case.

Source of the values: PubChem BioAssay (Tox21).
